Gli-Sufu block: blocks Gli-Sufu signaling in a luciferase reporter; 0.74% of 340,000 active; inhibition, % at 5 µM; Sufu-KO-LIGHT fibroblasts, Gli luciferase reporter luminescence;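 active means inhibition above about 55%, limit read from the data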
aSyn 5UTR inh: MLPCN primary screen, SNCA 5' untranslated region; alpha-synuclein 5'UTR reporter, inhibitor activity; inhibition, % (tested at 7.5 µM); 0.82% of 300,000 active; AID 1813; in the data active means inhibition above about 60%; inconclusive means no clear call, values can overlap the other calls;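 further: H4 neuroglioblastoma cells stably carrying SNCA 5'UTR luciferase fusion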
697 NFkB inh: lowers PMA/ionomycin-induced NF-kB signal in 697 B cells | 697 B-cell NF-kB luciferase reporter, 16 h | inhibition, % at 4 µM | 0.33% of 330,000 active | AID 435022; in the data active means inhibition above about 35%
CSC inhib: blocks cancer stem cells. cancer stem cell-like cells viability, luminescence. inhibition, % at 7.5 µM. 1.1% of 300,000 active; in the data active means inhibition above about 75%; inconclusive means no clear call, values can overlap the other calls; tested in HMLE shEcad cells
Jurkat NFkB inh: inhibitors of the PMA/ionomycin-induced NF-kB reporter in Jurkat cells | PMA/ionomycin-induced NF-kB luciferase reporter, luminescence | inhibition, % at 4 µM | 0.53% of 330,000 active | AID 435003; in the data active means inhibition above about 50%
Mdm2-MdmX inh: human Mdm2/MdmX binding inhibition; O15151+Q00987; SaOS-2 split-luciferase Mdm2/MdmX complementation, luminescence; inhibition, % at 8 µM; 3% of 330,000 active; AID 485346;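 active means inhibition of at least 50% at 8 µM in the primary screen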
Mdm2 MdmX conf: confirmation of human Mdm2/MdmX interaction inhibitors; shares compounds with Mdm2-MdmX inh; Mdm2-MdmX binding, luminescent assay; inhibition, % at 8 µM; 55% of 10,000 active; in the data active means inhibition above about 40%
FLuc counter: counter-screen for Mdm2/MdmX inhibitors: full-length luciferase. shares compounds with Mdm2-MdmX inh. SaOS-2 full-length luciferase counterscreen, luminescence. inhibition, % at 8 µM. 77% of 6,200 active;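 active means mean inhibition at 8 µM reaching about 37%, which flags the compound as non-specific, limit read from the data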;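 further: p53-null SaOS-2 cells with luciferase driven by a doxycycline-inducible promoter; compound on cells about two nights before reading with doxycycline added after day one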
Each line names hits and unclear results; the compound was inactive in the other large screens (follow-up assays come after a bar, where shown). Sampled rows, rich in hits. Any-hit rate of the full collection: about 4.5%.

COc1ccc(C(=O)CC(=O)c2ccc(OC)cc2)cc1	none
Cc1nnc2c3ccccc3c(-c3ccc(O)cc3)nn12	Mdm2-MdmX inh 66.5 | Mdm2 MdmX conf inactive | FLuc counter 61.8
O=C(c1ccc(-c2ccccc2)cc1)N1CCN(c2ccccn2)CC1	none
Cc1cc(C)c2oc(-c3ccc(C)c(NC(=S)NC(=O)c4cccs4)c3)nc2c1	Mdm2-MdmX inh 77 (no result: CSC inhib) | Mdm2 MdmX conf inactive
OCCN1CCN(CC(O)COc2ccc(C34CC5CC(CC(C5)C3)C4)cc2)CC1 (stereo not drawn)	aSyn 5UTR inh 84.9, CSC inhib 112.5, Mdm2-MdmX inh 94.7 | Mdm2 MdmX conf 72.7 | FLuc counter inactive
COC(=O)c1ccccc1NC1=C/C(=N\S(=O)(=O)c2ccc(C(=O)O)cc2)c2ccccc2C1=O	Mdm2-MdmX inh 90 (no result: CSC inhib) | Mdm2 MdmX conf 68 | FLuc counter inactive
CCn1nc(C)cc1-c1nnc(Sc2ncc([N+](=O)[O-])s2)n1C	Mdm2-MdmX inh 96.4 (no result: CSC inhib) | Mdm2 MdmX conf 97.0 | FLuc counter 51.2
CCCCCN(C(=O)CCC(=O)OCC(=O)Nc1ccc(C)cc1F)c1c(N)n(CCCC)c(=O)[nH]c1=O	none (no result: CSC inhib)
CCN1CCN(c2cc(C)c3cc(NC(=O)c4ccc(C)c(C)c4)ccc3n2)CC1	aSyn 5UTR inh inconclusive, Mdm2-MdmX inh 67.2 | Mdm2 MdmX conf inactive
Cc1ccc2oc(C(F)(F)C(F)F)cc(=O)c2c1	none
O=C(/C=C/c1cccc(Cl)c1)NNC(=O)c1ccncc1	none (no result: aSyn 5UTR inh)
CCN(CC)S(=O)(=O)c1cccc(C(=O)N/N=C(\C)c2ccc(O)cc2O)c1	aSyn 5UTR inh 111, Mdm2-MdmX inh 73 (no result: CSC inhib) | Mdm2 MdmX conf 57 | FLuc counter 106
COc1ccc2[nH]c(=O)c(CN(C(=O)c3ccco3)C3CCCCC3)cc2c1	none
CCC(C)N1CCC(Oc2ccc(C(=O)NCc3ccccn3)cc2)CC1 (stereo not drawn)	none
O=C1OCC2=C1C(c1ccc3c(c1)OCO3)c1cc3c(cc1O2)OCO3 (stereo not drawn)	none (no result: aSyn 5UTR inh, 697 NFkB inh, CSC inhib, Jurkat NFkB inh, Mdm2-MdmX inh)
CCCCOC(=O)C1=C(C)NC(=O)NC1c1cccc([N+](=O)[O-])c1 (stereo not drawn)	none
O=C(CCN1C(=O)/C(=C\c2cccc(Br)c2)SC1=S)N1CCOCC1	Mdm2-MdmX inh 61.0 | Mdm2 MdmX conf 47.4 | FLuc counter inactive
Cc1cccc(CSc2nc3c(cc2C#N)CCC3)c1	none
O=C(CCNC(=O)C1CCN(S(=O)(=O)c2ccc(F)cc2)CC1)NCc1ccccc1Cl	none
CCOc1ccc(NC(=O)CN(C)C(=O)CC(NC(=O)c2ccccc2)c2ccccc2)cc1OCC (stereo not drawn)	none
CCOc1cc(NC(=O)c2ccco2)c(OCC)cc1NC(=O)COc1ccccc1C	Mdm2-MdmX inh 99.4 | Mdm2 MdmX conf inactive | FLuc counter inactive
CN(Cc1ccccc1)C(=O)CN1C(=O)c2ccccc2S1(=O)=O	none (no result: CSC inhib)
C[C@H]1CCC(=O)N([C@H](CN=[N+]=[N-])Cc2ccccc2)CC1	none
N#CCCN(C(=O)CCl)c1cccc(Cl)c1	Mdm2-MdmX inh 100.3 | Mdm2 MdmX conf 91.7 | FLuc counter 53.8
CCCCCNC1=CC(=O)CC(c2ccccc2)C1 (stereo not drawn)	none
COc1cc(OC)c(/C=C2\SC(=O)N(CC(=O)Nc3ccccc3F)C2=O)c(OC)c1	Mdm2-MdmX inh 57.4 | Mdm2 MdmX conf inactive | FLuc counter 73.1
CC(C)S(=O)(=O)c1csc(NC(=O)Nc2cc(Cl)ccc2Cl)c1Cl	Mdm2-MdmX inh 62 | Mdm2 MdmX conf inactive | FLuc counter 93
Oc1ccc(/C=N/Nc2ccc(C(F)(F)F)cn2)c(O)c1	CSC inhib 102, Mdm2-MdmX inh 64 (no result: Gli-Sufu block) | Mdm2 MdmX conf inactive | FLuc counter 56
CCOC(=O)C1CCN(S(=O)(=O)c2cccc3nonc23)CC1	none
O=C(NCc1ccc2c(c1)OCO2)c1nc(S(=O)(=O)Cc2ccccc2F)ncc1Cl	CSC inhib inconclusive, Mdm2-MdmX inh 78 | Mdm2 MdmX conf 52 | FLuc counter 51
COc1ccc(NC(=O)c2ccco2)cc1NC(=O)COc1ccccc1[N+](=O)[O-]	Mdm2-MdmX inh 78.2 | Mdm2 MdmX conf inactive
CCN(CC)C(=O)C1CCCN(C(=O)c2cc(COc3ccc4ncccc4c3)on2)C1 (stereo not drawn)	none
CN(C[C@H](Cc1ccccc1)N(C[C@@H](Cc1cccc2ccccc12)N(CCc1ccccc1)N=O)N=O)N=O	none
